Results published in PubChem BioAssay.
The source made the active and inactive calls. Unless noted, how the calls were made is not given here.

Key:
[1] = resazurin metabolic signal in HepG2 cells – cell-based, resazurin fluorescence, 24 h, PK04 Diversity Set, profiling panel (AID 1172); conditions: HepG2 viability, higher = more signal
[2] = budding yeast growth changes without added modifier – OD600, strain BY4716, 24 h, basal condition, primary screen (AID 1173); conditions: S. cerevisiae BY4716 growth, OD600, 24 h; higher = more signal, called active from +8 up or from −8 down
[3] = viability profiling in MM1S myeloma cells – cell-based, resazurin fluorescence, basal, 24 h, PK04 Diversity Set, profiling panel (AID 1174); conditions: higher = more signal, called active from +8 up or from −8 down;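 further: MM1S multiple myeloma cell line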
[4] = molecular target: Dihydroorotate dehydrogenase (quinone), mitochondrial (Plasmodium falciparum (isolate 3D7)) (UniProt Q08210); test: inhibition of P. falciparum DHODH – biochemical, C-terminal His tag, absorbance 600 nm, primary screen (AID 1175); conditions: PfDHODH enzyme, DCIP absorbance 600 nm; higher = more signal, called active from +8 up or from −8 down;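 further: recombinant parasite enzyme with a five histidine tag at its C terminus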
Dihydroorotate dehydrogenase (quinone), mitochondrial (Plasmodium falciparum (isolate 3D7)), sequence (Q08210 whole entry, looked up): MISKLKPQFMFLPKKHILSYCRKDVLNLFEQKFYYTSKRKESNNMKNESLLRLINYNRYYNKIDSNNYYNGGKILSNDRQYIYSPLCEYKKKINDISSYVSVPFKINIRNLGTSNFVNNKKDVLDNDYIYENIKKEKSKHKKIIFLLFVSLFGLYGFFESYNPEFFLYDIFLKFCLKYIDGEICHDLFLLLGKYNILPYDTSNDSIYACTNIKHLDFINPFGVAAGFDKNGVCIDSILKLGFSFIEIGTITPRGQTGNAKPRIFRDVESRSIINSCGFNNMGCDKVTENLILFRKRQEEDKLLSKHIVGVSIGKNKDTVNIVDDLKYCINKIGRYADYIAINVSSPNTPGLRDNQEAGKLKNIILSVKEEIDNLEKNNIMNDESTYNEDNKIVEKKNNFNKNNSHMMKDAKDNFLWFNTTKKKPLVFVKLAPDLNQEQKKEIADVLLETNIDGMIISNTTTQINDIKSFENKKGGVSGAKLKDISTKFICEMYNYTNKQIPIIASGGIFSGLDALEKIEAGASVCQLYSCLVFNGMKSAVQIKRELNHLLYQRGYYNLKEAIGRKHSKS

[5] = inhibition of PAO1 biofilm formation – strain PAO1, LB-PBS medium, absorbance 600 nm, primary screen (AID 1176); conditions: P. aeruginosa PAO1 growth/biofilm, A600, 12 h; higher = more signal
[6] = growth modulation of vineyard yeast isolate – strain RM11-1a, OD600, basal, 24 h, primary screen (AID 1177);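 further: cultures grown under basal conditions with no added stressor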; conditions: S. cerevisiae RM11-1a growth, OD600, 24 h; higher = more signal, called active from +8 up or from −8 down
[7] = growth of efflux-deficient E. coli DRC39 – strain DRC39, OD650, 24 h, E. coli filamentation inducers, primary screen (AID 1178);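 further: growth measured as culture turbidity by optical density at 650 nm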; conditions: E. coli DRC39 acrAB, higher = more signal, called active from +8 up or from −8 down
[8] = growth of efflux-deficient E. coli DRC39 – strain DRC39, OD650, 48 h, E. coli filamentation inducers, primary screen (AID 1179);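 further: screen aims at cell division blockers that make cells filament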; conditions: E. coli DRC39 delta-acrAB growth, higher = more signal, called active from +8 up or from −8 down
[9] = viability profiling in RPMI8226 myeloma cells – cell-based, resazurin fluorescence, basal, 24 h, PK04 Diversity Set, profiling panel (AID 1180); conditions: higher = more signal;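 further: RPMI8826 multiple myeloma cell line at 5000 cells per well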
[10] = molecular target: E3 ubiquitin-protein ligase XIAP (Homo sapiens) (UniProt P98170); test: small molecules binding XIAP protein – biophysical, small-molecule microarray, fluorescence 635 nm, primary screen (AID 1181); conditions: higher = more signal;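 further: score merges 667 nm emission and signal to noise over triplicate slides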
E3 ubiquitin-protein ligase XIAP (Homo sapiens), sequence (P98170 whole entry, looked up, the tested form may be a part): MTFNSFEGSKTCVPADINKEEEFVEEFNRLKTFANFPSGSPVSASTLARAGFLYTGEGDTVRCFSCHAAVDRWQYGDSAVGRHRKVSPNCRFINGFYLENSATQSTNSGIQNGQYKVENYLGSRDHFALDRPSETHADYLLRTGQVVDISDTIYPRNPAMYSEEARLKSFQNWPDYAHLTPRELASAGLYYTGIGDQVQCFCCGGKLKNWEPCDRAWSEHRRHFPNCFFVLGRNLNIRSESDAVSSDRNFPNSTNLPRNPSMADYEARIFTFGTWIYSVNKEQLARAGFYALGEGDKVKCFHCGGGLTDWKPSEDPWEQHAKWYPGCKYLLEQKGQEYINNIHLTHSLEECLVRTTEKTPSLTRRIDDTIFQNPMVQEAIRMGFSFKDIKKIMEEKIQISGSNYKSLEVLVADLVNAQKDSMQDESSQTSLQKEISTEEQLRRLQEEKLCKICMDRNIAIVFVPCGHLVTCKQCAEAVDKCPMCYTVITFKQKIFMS

[11] = tested on: XIP peptide (Xip251-270) binding; test: XIP fragment 251-270 binding compounds – biochemical, small-molecule microarray, fluorescence 635/667 nm, 0.1 µg/mL protein, primary screen (AID 1182); conditions: fluorescent protein binding, 635 nm, higher = more signal, called active from +8 up or from −8 down
[12] = tested on: XIP peptide (Xip251-270); test: compounds binding XIP fragment 251-270 – biochemical, small-molecule microarray, fluorescence 635/667 nm, 0.5 µg/mL protein, primary screen (AID 1183); conditions: fluorescence 635 nm, higher = more signal
[13] = blood-stage malaria parasite viability loss – strain 3D7, DAPI fluorescence, 100 nL, primary screen (AID 1184);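 further: parasites grown inside human red blood cells in medium with human serum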; conditions: P. falciparum 3D7 growth, 3 d, higher = more signal
[14] = molecular target: Homeobox protein Hox-A13 (Mus musculus) (UniProt Q62424); test: disruptors of Hoxa13 oligonucleotide interaction – biochemical, fluorescence polarization, labeled oligonucleotide, primary screen (AID 1185); conditions: Hoxa13:DNA binding, 15 min, higher = more signal, called active from +8 up or from −8 down
Homeobox protein Hox-A13 (Mus musculus), sequence (Q62424 whole entry, looked up): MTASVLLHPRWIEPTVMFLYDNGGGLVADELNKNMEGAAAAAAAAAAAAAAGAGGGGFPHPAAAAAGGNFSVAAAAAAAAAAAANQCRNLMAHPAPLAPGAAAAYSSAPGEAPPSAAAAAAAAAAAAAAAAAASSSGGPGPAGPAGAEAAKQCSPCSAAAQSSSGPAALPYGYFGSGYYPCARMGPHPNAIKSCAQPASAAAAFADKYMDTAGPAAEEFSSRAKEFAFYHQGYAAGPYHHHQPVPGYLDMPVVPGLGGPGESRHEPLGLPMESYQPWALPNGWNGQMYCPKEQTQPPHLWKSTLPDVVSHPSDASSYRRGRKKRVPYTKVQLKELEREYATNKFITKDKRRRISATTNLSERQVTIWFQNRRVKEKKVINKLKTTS

CC(C)=CCCC(C)=CCON=C1C[C@@H](O)[C@@H](O)[C@@H]2[C@@H]3C(=O)N(c4ccc(F)cc4F)C(=O)[C@@H]3CC[C@H]12
z-score [1]: 0.844 | z-score [2]: -2.97 (inactive) | z-score [3]: 0.257 (inactive) | composite z-score [4]: -1.42 (inactive) | z-score [5]: 0.671 (inactive) | z-score [6]: -0.777 (inactive) | z-score [7]: 0.375 (inactive) | z-score [8]: 0.438 (inactive) | z-score [9]: 1.32 | composite z-score [10]: -0.0939 | composite z-score [11]: -0.163 (inactive) | composite z-score [12]: 0.37 | z-score [13]: 0.0436 | z-score [14]: -2.5 (inactive)

Cn1c(=O)n2n(c1=O)[C@H]1[C@H](O)[C@@H]3O[C@@H]3C(=NOCc3ccccc3)[C@H]1CC2
z-score [1]: 0.0287 | z-score [2]: 0.0108 (inactive) | z-score [3]: -0.189 (inactive) | composite z-score [4]: -1.08 (inactive) | z-score [5]: -0.0242 (inactive) | z-score [6]: -0.186 (inactive) | z-score [7]: -0.289 (inactive) | z-score [8]: -0.265 (inactive) | z-score [9]: -0.336 | composite z-score [10]: -0.222 | composite z-score [11]: 0.899 (inactive) | composite z-score [12]: 0.382 | z-score [13]: 0.769 | z-score [14]: -2.35 (inactive)

COC(=O)CC=C[C@@H](C)[C@@H](C=NOC[C@H]1O[C@H](c2ccccc2)C=C[C@@H]1Oc1ccc(OC)cc1)NS(=O)(=O)c1ccc(C)cc1
z-score [1]: -0.659 | z-score [2]: 0.642 (inactive) | z-score [3]: -0.0907 (inactive) | composite z-score [4]: 0.0727 (inactive) | z-score [5]: -0.0781 (inactive) | z-score [6]: 0.0674 (inactive) | z-score [7]: -1.01 (inactive) | z-score [8]: -0.913 (inactive) | z-score [9]: -0.189 | composite z-score [10]: -0.167 | composite z-score [11]: -0.0195 (inactive) | composite z-score [12]: -0.827 | z-score [13]: -0.683 | z-score [14]: -2.52 (inactive)

CC(=O)OC[C@H]1O[C@@H](ON=C(C)CCN2CCCc3nc(C)c(C)cc32)[C@H](OC(C)=O)[C@@H](OC(C)=O)[C@@H]1OC(C)=O
z-score [1]: -0.288 | z-score [2]: 0.131 (inactive) | z-score [3]: 0.188 (inactive) | composite z-score [4]: -2.04 (inactive) | z-score [5]: -0.503 (inactive) | z-score [6]: -0.45 (inactive) | z-score [7]: -0.925 (inactive) | z-score [8]: -1.26 (inactive) | z-score [9]: 0.529 | composite z-score [10]: -0.138 | composite z-score [11]: -0.444 (inactive) | composite z-score [12]: 0.667 | z-score [13]: -1.3 | z-score [14]: -5.84 (inactive)

COc1cccc([C@H]2Oc3ccc(OC)cc3C(=NO[C@H](C)c3cn([C@H](CO)Cc4ccccc4)nn3)[C@@H]2O)c1
z-score [1]: -0.26 | z-score [2]: 0.723 (inactive) | z-score [3]: -0.328 (inactive) | composite z-score [4]: -0.755 (inactive) | z-score [5]: 0.417 (inactive) | z-score [6]: -1.11 (inactive) | z-score [7]: 0.753 (inactive) | z-score [8]: 0.571 (inactive) | z-score [9]: 0.249 | composite z-score [10]: -0.278 | composite z-score [11]: -0.0592 (inactive) | composite z-score [12]: 0.733 | z-score [13]: 0.24 | z-score [14]: -6.29 (inactive)

COC(=O)[C@H](C)NC(=O)CCC1CC(OC(=O)NCc2ccc3c(c2)OCO3)CC2(CCCC(COC(=O)NCCc3ccccc3OC)O2)O1 (stereo not given in full)
z-score [1]: -0.134 | z-score [2]: -0.148 (inactive) | z-score [3]: -0.344 (inactive) | composite z-score [4]: -1.07 (inactive) | z-score [5]: 0.238 (inactive) | z-score [6]: 0.0525 (inactive) | z-score [7]: 0.775 (inactive) | z-score [8]: 0.451 (inactive) | z-score [9]: -0.229 | composite z-score [10]: -0.252 | composite z-score [11]: 0.516 (inactive) | composite z-score [12]: 0.588 | z-score [13]: -0.143 | z-score [14]: -6.43 (inactive)

COC(=O)CC=C[C@@H](C)[C@@H](C=NO[C@H](C)c1cn([C@H](CO)Cc2ccccc2)nn1)NS(=O)(=O)c1ccc(C)cc1
z-score [1]: -0.891 | z-score [2]: -1.17 (inactive) | z-score [3]: -0.81 (inactive) | composite z-score [4]: 0.0463 (inactive) | z-score [5]: 0.0282 (inactive) | z-score [6]: -0.476 (inactive) | z-score [7]: 0.0146 (inactive) | z-score [8]: -0.0853 (inactive) | z-score [9]: 0.108 | composite z-score [10]: -0.206 | composite z-score [11]: -0.418 (inactive) | composite z-score [12]: 0.126 | z-score [13]: 0.346 | z-score [14]: -6.42 (inactive)

C[C@@H](c1ccccc1)N1C(=O)[C@H]2[C@H]3[C@H](O)[C@H](O)CC(=NO[C@@H]4O[C@H](CO)[C@@H](O)[C@H](O)[C@H]4O)[C@H]3CC[C@H]2C1=O
z-score [1]: -0.495 | z-score [2]: 0.561 (inactive) | z-score [3]: 0.174 (inactive) | composite z-score [4]: -0.28 (inactive) | z-score [5]: 0.389 (inactive) | z-score [6]: 0.0857 (inactive) | z-score [7]: -0.837 (inactive) | z-score [8]: 0.11 (inactive) | z-score [9]: 0.577 | composite z-score [10]: 0.057 | composite z-score [11]: -0.0033 (inactive) | composite z-score [12]: 0.216 | z-score [13]: -0.648 | z-score [14]: -0.285 (inactive)

COc1cccc([C@H]2Oc3ccc(OC)cc3C(=NOC[C@@H](O)[C@H]3O[C@@H]4OC(C)(C)O[C@@H]4[C@H]3O)[C@@H]2O)c1
z-score [1]: -0.791 | z-score [2]: -6.98 (inactive) | z-score [3]: -1.21 (inactive) | composite z-score [4]: 0.474 (inactive) | z-score [5]: 0.56 (inactive) | z-score [6]: -0.0039 (inactive) | z-score [7]: -0.218 (inactive) | z-score [8]: 0.0308 (inactive) | z-score [9]: -0.687 | composite z-score [10]: 0.0865 | composite z-score [11]: -0.815 (inactive) | composite z-score [12]: 0.697 | z-score [13]: 0.187 | z-score [14]: -3.04 (inactive)

CCOC(=O)CCN1C(=O)[C@H]2[C@H]3[C@H](O)[C@H](O)CC(=NOCc4ccccc4)[C@H]3CC[C@H]2C1=O
z-score [1]: -0.436 | z-score [2]: 0.556 (inactive) | z-score [3]: -1.34 (inactive) | composite z-score [4]: 0.461 (inactive) | z-score [5]: 0.365 (inactive) | z-score [6]: 0.632 (inactive) | z-score [7]: 0.955 (inactive) | z-score [8]: 1.08 (inactive) | z-score [9]: -0.775 | composite z-score [10]: 0.012 | composite z-score [11]: -0.207 (inactive) | composite z-score [12]: -0.0274 | z-score [13]: 0.172 | z-score [14]: 0.313 (inactive)
